Data reported in PubChem BioAssay AID743279 (National Center for Advancing Translational Sciences (NCATS), 2014).
Out of some 360,000 compounds screened, about 17,000 (4.7%) were called active. Another 5% or so got no clear call; they are omitted. The sample holds actives, similar compounds and a random draw of the others, so the mix is not that of the screen. A number with no mark means an inactive call. Rule as the data show it: active = activity change below about -50%; inconclusive = mostly about -30% to -49%; inactive = weaker than that.
% is scaled to controls: 0 for no effect and ±100 for the full control effect.

Assay: qHTS for Inhibitors of Inflammasome Signaling: IL-1-beta AlphaLISA Primary Screen
Settings: THP-1 LPS/ATP IL-1B secretion, 16 h; at 57.5 µM, stronger effect = lower value
Method in brief: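 THP-1 cells pretreated 1 hr with compounds (up to 57.5 uM final), then stimulated with LPS (250 ng/mL final) plus ATP (1.25 mM final); secreted IL-1B measured by AlphaLISA after 16 hr, decreased signal indicating inhibition.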
With O=C(Nc1ccc(Sc2ccc(Br)cc2)cc1)c1ccco1 the activity change was -22.6%.
For Nc1c(C(=O)c2cccs2)sc2nsc(SCCN3CCCCC3)c12, the activity change was -95.7% (active).
CCc1nc2c(OCc3ccc(F)c(F)c3)cccn2c1N(C)C(=O)c1ccco1 gave an activity change of 10.9%.
In the case of O=c1c2ccccc2oc2nc(C3CCCCC3)n(Cc3ccco3)c(=O)c12, the activity change is reported as -16.6%.
CCCCNC(=O)N1CCCC(N(C)CCc2ccc(OC)c(OC)c2)C1 (configuration not stated) showed an activity change of 1.87%.
With Cc1ccccc1NC(=O)Cn1cc(C(=O)C2CC2)c2ccccc21 the activity change was 16.9%.
Compound CC(=O)NC(c1ccccc1)c1nc(-c2cccc(C(C)C)c2)cs1 (configuration not stated) has an activity change of -14.5%.
Work on COc1ccc(N(C(=O)c2snc(C(N)=O)c2N)C(C(=O)NC2CCCC2)c2ccco2)cc1OC (configuration not stated) yielded an activity change of 37%.
In the case of CCOC(=O)C1CCCN(C(=O)c2cccc3ccccc23)CC1 (configuration not stated), the activity change is reported as 61.7%.
Compound O=C(CC[C@H]1O[C@@H](n2ccc(=O)[nH]c2=O)[C@H](O)[C@@H]1O)N[C@H](Cc1ccccc1)C(=O)NCc1ccco1 has an activity change of 17.1%.
Work on CCOc1ccc(C(C)=O)cc1COC(=O)CNC(=O)c1cccs1 yielded an activity change of -9.33%.
With COc1ccccc1NC(=O)c1cc(Cl)nnc1Cl the activity change was -97.2% (active).
For CC(C)(C)c1nc2ccccc2c(=O)n1N1C(=O)c2ccccc2C1=O, the activity change was -1.36%.
In the case of CCCCn1c(N)c(N(CCC(C)C)C(=O)COC(=O)c2cccnc2OCC)c(=O)[nH]c1=O, the activity change is reported as -17.5%.
Work on COc1ccc(CCNc2cc(N3CCN(C(=O)c4ccccc4OC)CC3)ccc2[N+](=O)[O-])cc1OC yielded an activity change of 42.9%.
In the case of COc1ccc(S(=O)(=O)N2CCCCC2)cc1C(=O)NC1CCS(=O)(=O)C1 (configuration not stated), the activity change is reported as -14.7%.
For Cc1ccc(S(=O)(=O)N[C@H](CO)C(C)C)cc1, the activity change was -19.8%.
In the case of CC(OC(=O)c1ccccc1NCCO)C(=O)Nc1ccnn1C(C)C (configuration not stated), the activity change is reported as 0%.
COc1ccccc1C(=O)c1ccccc1C(=O)c1ccccc1 showed an activity change of -7.51%.
Compound O=C(Nc1cccc(S(=O)(=O)NC2=NCCC2)c1)C1CCCCC1 has an activity change of 23.8%.
Work on Nc1cc(C(=O)N2CCN(c3ccccc3Cl)CC2)ccc1N1CC2CC(C1)c1cccc(=O)n1C2 (configuration not stated) yielded an activity change of 14.2%.
Compound CC(C)CCC(=O)Nc1cc(S(=O)(=O)N2CCOCC2)ccc1N1CCCC1 has an activity change of -21.6%.
In the case of CC1CC(C)CN(CCOc2cccc3ccccc23)C1 (configuration not stated), the activity change is reported as -68.4% (active).
CCCc1cc(-c2nc(-c3ccc(C)cc3)cs2)ccn1 gave an activity change of 19.6%.
With COc1ccc(C(C(=O)Nc2c(C)cccc2C)N2CCN(c3ccc(C)cc3)CC2)cc1 (configuration not stated) the activity change was -9.64%.
In the case of Cc1cc(C)c(NC(=O)C[N+](C)(C)CC(O)COc2cccc3ccccc23)c(C)c1 (configuration not stated), the activity change is reported as -86% (active).
In the case of C=CCn1c2ccccc2c2nnc(SCc3[nH]c(=O)[nH]c3C(=O)CCCCC(=O)OCC)nc21, the activity change is reported as -80.5% (active).
For COc1ccc(C(=O)N(C)Cc2ccc(OC)c(OC)c2OC)cc1S(=O)(=O)N1CCOCC1, the activity change was -8.15%.
CC1(C)OC(=O)C2=C(CC(c3ccccc3)OC2CCc2ccccc2)O1 (configuration not stated) showed an activity change of -7.82%.
For O=C(/C=C(O)/C=C/c1ccc(O)cc1)/C=C/c1ccc(O)cc1, the activity change was -22.4%.
COC(=O)[C@]12CCCCC=C1N(CCC1=CCCCC1)C(=O)[C@H](CC(=O)N1CCSCC1)C2 showed an activity change of -3.86%.
COc1ccc(CCCNC(=O)C2Cc3c(-c4cccc(C(N)=O)c4)ccnc3O2)cc1 (configuration not stated) showed an activity change of 34.7%.
Compound Cc1ccc(S(=O)(=O)N2CCC(=O)N([C@H](COCc3ccccc3)Cc3ccccc3)CC2)cc1 has an activity change of 13.2%.
With CNC(=O)/C(C#N)=C/c1c(F)cccc1Cl the activity change was -84.3% (active).
With CN(CC(=O)NCc1ccncc1)S(=O)(=O)c1ccc(Br)cc1 the activity change was 11.2%.
CC1Sc2ccc(S(=O)(=O)CCC(=O)NCc3ccccc3Cl)cc2NC1=O (configuration not stated) gave an activity change of 18.9%.
With CC1=C(N2CCN(c3ncccn3)CC2)CCC1=O the activity change was 8.92%.
In the case of Cc1cccc(N2CCN(C(=O)COCc3cc(-c4ccc5c(c4)OCO5)on3)CC2)c1C, the activity change is reported as -0.251%.
With CC(=O)c1c(N2CCN(c3ccc(F)cc3)CC2)nc(=S)n(-c2ccccc2)c1C the activity change was -79.7% (active).
COc1ccc(C(=O)Nc2sc(C)c(C)c2CN2CCOCC2)cc1 gave an activity change of 14%.
Work on COc1ccc(S(=O)(=O)N2CCOCC2)cc1NC(=O)COc1ccccc1 yielded an activity change of 6.58%.
In the case of CCCCN(CCCC)C(=O)CCS(=O)(=O)c1ccc2c(c1)n(C)c(=O)c(=O)n2C, the activity change is reported as 7.06%.
With Cc1c(CN2CCC(CO)(CCOc3ccccc3)CC2)[nH]c2ccc(Cl)cc12 the activity change was -96.7% (active).
In the case of Cc1nc2sc(C(=O)c3ccccc3)c(N)c2c2c1CCCC2, the activity change is reported as -96% (active).
Work on C=CCC[C@H](Cc1ccc(F)cc1)C(=O)OC[C@@H](NC(=O)[C@@H](CC=C)CC(=O)N[C@H](CO)Cc1ccccc1)C(C)(C)C yielded an activity change of -29.4%.
In the case of COc1ccccc1CNC(=O)C1CCN(S(=O)(=O)c2ccc3c(c2)CC(C)N3C(=O)C2CC2)CC1 (configuration not stated), the activity change is reported as -26%.
Compound Cc1c(O)c(C)c2c(c1O)C(=O)C[C@@H](c1ccccc1)O2 has an activity change of 40.2%.
